Laboratory results: the OligoGym collection

Biological target: KDELR1
Test: pooled miR-30 sensor sort-seq; sequence = guide strand
Conditions: shRNA
Further: reference of the scale not given here.

Q: TTTGGTGATATAGAGGTAGAAG was tested. Which sensor-assay potency score (higher = more potent) did it give?
A: -0.962

Q: How did the sensor-assay potency score (higher = more potent) turn out when TTGCTCACCATGAACAGCTGCG was run?
A: -0.0886

Q: ATCGTAAGTAGCTTTGAACTTG was tested. Which sensor-assay potency score (higher = more potent) did it give?
A: -0.446

Q: For TTGAGCAGTAGCAAGATGATGG, which sensor-assay potency score (higher = more potent) is on record?
A: -0.401

Q: For TAGGACTTTGGTGATATAGAGG, which sensor-assay potency score (higher = more potent) is on record?
A: -1.32

Biological target: KDM2B
Test: as above
Conditions: shRNA

Q: For TGGTTGAACAGCTTCTCCCTTG, which sensor-assay potency score (higher = more potent) is on record?
A: -0.428

Q: How did the sensor-assay potency score (higher = more potent) turn out when TTACACTTCGGACACTCCCAGC was run?
A: -1.12

Q: How did the sensor-assay potency score (higher = more potent) turn out when TTCTTTGCCAGGTTTGAGCCGC was run?
A: -0.547

Q: For TAAACTTGCCTTCCTCCTCTTC, which sensor-assay potency score (higher = more potent) is on record?
A: -0.422

Q: For TTCTTTGCCAGGTTTGAGCTGC, which sensor-assay potency score (higher = more potent) is on record?
A: -0.103

Q: Which sensor-assay potency score (higher = more potent) does the source give for TTGTCCATCTGACCTGGCCTGT here?
A: -0.884

Q: How did the sensor-assay potency score (higher = more potent) turn out when TTTGGCATCGTTCCACACGGTC was run?
A: -1.07

Q: Which sensor-assay potency score (higher = more potent) does the source give for TATCTCTCCAGGACATACCAGC here?
A: -0.897

Q: With TTCTTGGAGATATTGGTCCAGC as the sequence, how does the sensor-assay potency score (higher = more potent) read?
A: -0.935

Q: For TTCGAGTGCTCATCCGACCTGC, which sensor-assay potency score (higher = more potent) is on record?
A: 0.201

Q: With TATCGCTGGCGGTCAATCGGGC as the sequence, how does the sensor-assay potency score (higher = more potent) read?
A: -0.118

Q: Which sensor-assay potency score (higher = more potent) does the source give for TTGGAGATATTGGTCCAGCTGA here?
A: -0.912

Biological target: KDR
Test: as above
Conditions: shRNA

Q: How did the sensor-assay potency score (higher = more potent) turn out when TTGACTGCTACTGTCCTGCAAG was run?
A: -0.615

Q: Which sensor-assay potency score (higher = more potent) does the source give for TGTCTTTTCTTGGTCTTCCTGT here?
A: 0.316

Q: With TAGCTGATCATGTAGCTGGGAA as the sequence, how does the sensor-assay potency score (higher = more potent) read?
A: -0.114

Q: With TTCTTCTTGGTCATCAGCCCAC as the sequence, how does the sensor-assay potency score (higher = more potent) read?
A: -0.727

Q: TTCTTCTACATCACTGAGGGAC was tested. Which sensor-assay potency score (higher = more potent) did it give?
A: -0.165

Q: TTGCTGTCTTGTCAATTCCAAA was tested. Which sensor-assay potency score (higher = more potent) did it give?
A: -1.68

Q: Which sensor-assay potency score (higher = more potent) does the source give for TTTTGCTTCACAGAAGACCATG here?
A: -1.02

Q: Which sensor-assay potency score (higher = more potent) does the source give for TAATAGACTGGTAACTTTCATC here?
A: -0.621

Q: With TAATTTGGTTCTGTCTTCCAAA as the sequence, how does the sensor-assay potency score (higher = more potent) read?
A: -0.462

Q: Which sensor-assay potency score (higher = more potent) does the source give for TTGCACTCCAATCTCTATCAGC here?
A: -0.492

Q: For TAGACTGGTAACTTTCATCATT, which sensor-assay potency score (higher = more potent) is on record?
A: -0.75

Q: Which sensor-assay potency score (higher = more potent) does the source give for ATTTTGACTGCTACTGTCCTGC here?
A: 0.0399

Biological target: KHDRBS3
Test: as above
Conditions: shRNA

Q: How did the sensor-assay potency score (higher = more potent) turn out when TTGAGATGGAAGTACTTCGCTT was run?
A: -0.344

Q: TTCTATTTCTTGGTTCACCAGG was tested. Which sensor-assay potency score (higher = more potent) did it give?
A: -0.397

Q: How did the sensor-assay potency score (higher = more potent) turn out when TTGCTGTCCTCGCTGAAGGTGC was run?
A: -1.17

Q: TACTACAACTCCAACTGGCCGG was tested. Which sensor-assay potency score (higher = more potent) did it give?
A: -0.46

Q: How did the sensor-assay potency score (higher = more potent) turn out when TAACACTTTCTGTCCCAGCTTC was run?
A: 0.341

Q: How did the sensor-assay potency score (higher = more potent) turn out when TGGTACTACAACTCCAACTGGC was run?
A: -0.54

Q: For TTGAGTTAGTCCACTCTTCTTG, which sensor-assay potency score (higher = more potent) is on record?
A: 0.078

Q: How did the sensor-assay potency score (higher = more potent) turn out when TTGAACAGTATACAGGACTGGT was run?
A: -0.303

Q: Which sensor-assay potency score (higher = more potent) does the source give for TAAGTCTCTTGTGTCGGGGGTG here?
A: -0.204

Q: With TAGTCCACTCTTCTTGCCCGTA as the sequence, how does the sensor-assay potency score (higher = more potent) read?
A: -0.553

Q: How did the sensor-assay potency score (higher = more potent) turn out when TTGTGTCTTGAGTTAGTCCACT was run?
A: -0.733
